Results published in PubChem BioAssay (Tox21).
Records with an inconclusive call do not appear. A call without a number means that no potency is given here. A number with no mark means an inactive call. Calls of active or inactive are those of the source. Calls follow the shape of the dose curve; as a rule, active = well fitted curve in the direction sought with a large enough effect in the repeat runs; inconclusive = weak or mixed curves; inactive = no such curve, though single readings can be large; an effect the other way counts as inactive or inconclusive.

Tests used:
[1] = qHTS RealTime-Glo MT Cell Viability Assay in HepG2 cells - 40 hour (AID 1224870); also: nearly all actives have a fitted effect of over 50% in size
Outline: (§1)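 HepG2 cells mixed with RealTime-Glo MT reagents (NanoLuc plus cell-permeant prosubstrate) were seeded at 600 cells/well, incubated 5 h at 37 C/5% CO2, then pinned with compounds in DMSO; nonlytic luminescence tracked viability during 40 h treatment.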

[2] = A CellTox Green Cytotoxicity Assay to monitor cytotoxicity in HEK293 cells - 40 hour (AID 1224871); also: nearly all actives have a fitted effect of over 45% in size; also: potency is read from the fitted curve at half-maximal effect
Outline: (§2)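 HEK293 cells, 600/well, were preincubated 5 hours and then exposed to compounds at 37 C for up to 40 hours. A cell-impermeant cyanine dye staining dead-cell DNA was read by fluorescence at 0, 8, 16, 24, 32 and 40 h time points.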

[3] = qHTS RealTime-Glo MT Cell Viability Assay in HEK293 cells - 16 hour (AID 1224872); also: nearly all actives have a fitted effect of over 50% in size; also: potency is read from the fitted curve at half-maximal effect
Outline: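 Nonlytic real-time viability readout: viable cells convert prosubstrate to NanoLuc substrate, giving luminescence proportional to live cell number. HEK293, 600 cells/well, compound added after 5 h, continuous culture at 37 C.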

[4] = qHTS RealTime-Glo MT Cell Viability Assay in HepG2 cells - 8 hour (AID 1224873); also: nearly all actives have a fitted effect of over 55% in size
Outline: as §1

[5] = qHTS RealTime-Glo MT Cell Viability Assay in HEK293 cells - 40 hour (AID 1224874); conditions: RealTime-Glo luminescence; max response: active compounds read low; also: nearly all actives have a fitted effect of over 50% in size; also: potency is read from the fitted curve at half-maximal effect
Outline: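 600 cells/well were plated with the nonlytic NanoLuc/prosubstrate reagent, pre-incubated 5 h, then given 23 nL of compound in DMSO. Incubation at 37 C for 40 h, with luminescence from viable-cell-reduced substrate read repeatedly from 0 h.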

[6] = A CellTox Green Cytotoxicity Assay to monitor cytotoxicity in HEK293 cells - 24 hour (AID 1224875); also: nearly all actives have a fitted effect of over 45% in size; also: potency is read from the fitted curve at half-maximal effect
Outline: as §2

[7] = A CellTox Green Cytotoxicity Assay to monitor cytotoxicity in HepG2 cells - 16 hour (AID 1224876); also: nearly all actives have a fitted effect of over 45% in size; also: potency is read from the fitted curve at half-maximal effect
Outline: (§3)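 HepG2 cells, 600/well, preincubated 5 h with CellTox Green dye, then exposed to Tox21 compounds in DMSO at 37 C for up to 40 h. Dead-cell DNA fluorescence read at the indicated time point.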

[8] = qHTS RealTime-Glo MT Cell Viability Assay in HepG2 cells - 32 hour (AID 1224877); also: nearly all actives have a fitted effect of over 55% in size
Outline: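 Luminescence read-out: viable HepG2 cells reduce a prosubstrate to a NanoLuc substrate, giving a signal proportional to live cell number. Reads taken at 0, 8, 16, 24, 32 and 40 h of compound exposure at 37 C.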

[9] = A CellTox Green Cytotoxicity Assay to monitor cytotoxicity in HepG2 cells - 24 hour (AID 1224878); also: nearly all actives have a fitted effect of over 45% in size; also: potency is read from the fitted curve at half-maximal effect
Outline: as §3

[10] = A CellTox Green Cytotoxicity Assay to monitor cytotoxicity in HepG2 cells - 40 hour (AID 1224879); also: nearly all actives have a fitted effect of over 40% in size; also: potency is read from the fitted curve at half-maximal effect
Outline: as §3

SMILES	Potency [1]	Potency [2]	Potency [3]	outcome [4]	max response [5] [%]	Potency [6]	Potency [7]	Potency [8]	Potency [9]	Potency [10]	Potency [5]
Cc1ccc([N+](=O)[O-])c(N)c1	inactive	inactive	inactive	inactive	-1.42	inactive	inactive	inactive	inactive	inactive	–
CN1[C@@H]2CC[C@H]1CC(OC(=O)c1c[nH]c3ccccc13)C2 (some centres undefined)	inactive	inactive	inactive	inactive	4.75	inactive	inactive	inactive	inactive	inactive	–
O=C(CCCl)NCc1ccccc1	inactive	inactive	inactive	inactive	-3.01	inactive	inactive	inactive	inactive	inactive	–
CCN(CC)CC1CCCCN1CC(=O)N1c2ccccc2C(=O)Nc2cccnc21 (centres undefined)	inactive	inactive	inactive	inactive	0.471	inactive	inactive	inactive	inactive	inactive	–
Cc1ccc(C=O)s1	inactive	43.6 µM (active)	inactive	inactive	5.96	43.6 µM (active)	27.5 µM (active)	inactive	38.9 µM (active)	27.5 µM (active)	–
COc1ccccc1N1CCN(CCCNc2cc(=O)n(C)c(=O)n2C)CC1	inactive	inactive	inactive	inactive	-21.2	inactive	inactive	inactive	inactive	inactive	–
C=CC(C)(O)CC/C=C(\C)CCC=C(C)C (centres undefined)	inactive	49 µM (active)	inactive	inactive	-1.81	54.9 µM (active)	17.4 µM (active)	inactive	21.9 µM (active)	21.9 µM (active)	–
Cc1nc(N)nc(N)c1-c1ccc(Cl)c(Cl)c1	inactive	inactive	inactive	inactive	–	inactive	inactive	inactive	inactive	inactive	1.07 µM (active)
C=C(C)C(=O)OCCOP(=O)(O)O	inactive	inactive	inactive	inactive	13.8	inactive	inactive	inactive	inactive	inactive	–
FC(F)(F)C(Cl)(Cl)Cl	inactive	inactive	inactive	inactive	6.41	inactive	inactive	inactive	inactive	inactive	–
Cc1nc(-c2ccccn2)ncc1C(=O)Nn1cc(C)c2cc(F)ccc21	inactive	inactive	1.74 µM (active)	inactive	–	inactive	–	inactive	inactive	inactive	1.38 µM (active)
CC(=O)OC1C2(C)CCC(C2)C1(C)C (centres undefined)	inactive	inactive	inactive	inactive	-0.0469	inactive	–	inactive	inactive	inactive	–
CCOC(=O)c1cc(=O)c2c(OCC(COc3cccc4oc(C(=O)OCC)cc(=O)c34)OC(=O)[C@@H](N)CCCCN)cccc2o1	inactive	inactive	inactive	inactive	3.47	inactive	–	inactive	inactive	inactive	–
CCN(CC)CCNC(=O)COc1ccc(Cl)cc1	inactive	inactive	inactive	inactive	2.3	inactive	–	inactive	–	inactive	–
CCCCNc1cc(C(=O)O)cc(S(N)(=O)=O)c1Oc1ccccc1	inactive	inactive	inactive	inactive	0.323	inactive	–	inactive	inactive	inactive	–
